The target of the experiment is SHP2 N-SH2 domain T42A. Nature of the experiment: log2 enrichment relative to wild-type ITIM peptide; higher = stronger binding.

B1: PD-1 ITIM pTyr223 peptide variant D222I (peptide)
chain: VFSVIYGELDF
In turn, B1 returned a log2 enrichment of -0.259.

B2: PD-1 ITIM pTyr223 peptide variant F228L (peptide)
chain: VFSVDYGELDL
B2 returned a log2 enrichment of -1.19.

B3: PD-1 ITIM pTyr223 peptide variant F228I (peptide)
chain: VFSVDYGELDI
Consider B3, for which the log2 enrichment is -1.45.

B4: PD-1 ITIM pTyr223 peptide variant E225F (peptide)
chain: VFSVDYGFLDF
With B4, the log2 enrichment was -0.82.

B5: PD-1 ITIM pTyr223 peptide variant V218I (peptide)
chain: IFSVDYGELDF
As to B5, the log2 enrichment was -0.151.

B6: PD-1 ITIM pTyr223 peptide variant S220V (peptide)
chain: VFVVDYGELDF
In the case of B6, the log2 enrichment was -0.0553.

B7: PD-1 ITIM pTyr223 peptide variant V218M (peptide)
chain: MFSVDYGELDF
Consider B7, for which the log2 enrichment was found to be 0.0157.

B8: PD-1 ITIM pTyr223 peptide variant G224M (peptide)
chain: VFSVDYMELDF
For B8, the log2 enrichment is -0.224.

B9: PD-1 ITIM pTyr223 peptide variant E225I (peptide)
chain: VFSVDYGILDF
Take B9: the log2 enrichment was -0.312.

B10: PD-1 ITIM pTyr223 peptide variant D227L (peptide)
chain: VFSVDYGELLF
In the case of B10, the log2 enrichment is -0.728.

B11: PD-1 ITIM pTyr223 peptide variant S220M (peptide)
chain: VFMVDYGELDF
For the molecule B11, the log2 enrichment is -0.0956.

B12: PD-1 ITIM pTyr223 peptide variant E225L (peptide)
chain: VFSVDYGLLDF
On to B12, for which the log2 enrichment was -0.496.

B13: PD-1 ITIM pTyr223 peptide variant D222M (peptide)
chain: VFSVMYGELDF
B13 registered a log2 enrichment of 0.307.

B14: PD-1 ITIM pTyr223 peptide variant V221L (peptide)
chain: VFSLDYGELDF
In turn, B14 gave a log2 enrichment of -0.962.

B15: PD-1 ITIM pTyr223 peptide variant V221F (peptide)
chain: VFSFDYGELDF
Turning to B15, the log2 enrichment was -1.03.

B16: PD-1 ITIM pTyr223 peptide variant F219V (peptide)
chain: VVSVDYGELDF
On to B16, for which the log2 enrichment was -0.0583.

B17: PD-1 ITIM pTyr223 peptide variant V221M (peptide)
chain: VFSMDYGELDF
Regarding B17, the log2 enrichment was -0.943.

B18: PD-1 ITIM pTyr223 peptide variant D227V (peptide)
chain: VFSVDYGELVF
B18 came in with a log2 enrichment of -0.565.

B19: PD-1 ITIM pTyr223 peptide variant V218F (peptide)
chain: FFSVDYGELDF
B19: the log2 enrichment is -0.37.

B20: PD-1 ITIM pTyr223 peptide variant F228W (peptide)
chain: VFSVDYGELDW
The molecule B20 came in with a log2 enrichment of 0.678.

B21: PD-1 ITIM pTyr223 peptide variant G224L (peptide)
chain: VFSVDYLELDF
B21 yielded a log2 enrichment of -0.0968.

B22: PD-1 ITIM pTyr223 peptide variant D222V (peptide)
chain: VFSVVYGELDF
For B22, the log2 enrichment turned out to be 0.135.

B23: PD-1 ITIM pTyr223 peptide variant V221I (peptide)
chain: VFSIDYGELDF
The molecule B23 had a log2 enrichment of -0.464.

B24: PD-1 ITIM pTyr223 peptide variant D227F (peptide)
chain: VFSVDYGELFF
Molecule B24 had a log2 enrichment of -0.714.

B25: PD-1 ITIM pTyr223 peptide variant S220F (peptide)
chain: VFFVDYGELDF
Take B25: the log2 enrichment is -0.202.

B26: PD-1 ITIM pTyr223 peptide variant D227W (peptide)
chain: VFSVDYGELWF
In turn, B26 showed a log2 enrichment of -0.71.

B27: PD-1 ITIM pTyr223 peptide variant D222F (peptide)
chain: VFSVFYGELDF
In turn, B27 registered a log2 enrichment of -0.334.

B28: PD-1 ITIM pTyr223 peptide variant G224W (peptide)
chain: VFSVDYWELDF
On to B28, for which the log2 enrichment is -0.623.

B29: PD-1 ITIM pTyr223 peptide variant F228V (peptide)
chain: VFSVDYGELDV
B29 yielded a log2 enrichment of -1.42.

B30: PD-1 ITIM pTyr223 peptide variant L226I (peptide)
chain: VFSVDYGEIDF
For B30, the log2 enrichment is -0.691.

The record behind these values is the supplement of paper PMC10369915.
